Screening results from PubChem.
Abeta yeast res: qHTS for compounds that reverse cellular toxicity of Amyloid beta (A-beta) peptide in yeast: Primary Screen; yeast expressing A-beta42, growth rescue, OD600, 48 h; response scale: 0% DMSO, 100% iron-clioquinol control; Potency, µM (highest dose often 46.1 µM), most hits filed as activators; actives 0.063% (n = 410,000); AID 1347071, 2019; note: nearly all actives have a fitted effect of over 55% in size
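Growth rescue measured by 600 nm absorbance after 48 h yeast culture at 30 C with compound. Values normalized between DMSO and an equimolar ferric chloride plus clioquinol control.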
aSyn rescue: qHTS of alpha-syn Inhibitors; actives 0.14% (n = 370,000); Yeast expressing alpha-synuclein, growth rescue, BacTiter-Glo, 24 h; Potency, µM (top dose mostly 46.1 µM), for the others: at the highest dose growth rescue (activation), most hits filed as activators; note: % of control where 0% means no effect; nearly all actives have a fitted effect of over 65% in size
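Rescue of yeast growth: cells expressing toxic alpha-synuclein, induced in galactose at OD600 0.02, incubated with compound 24 h at 30 C. ATP luminescence quantified growth; inhibitors of toxicity appear as activators.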
Mito fusion yeast: qHTS Assay for Small Molecule Inhibitors of Mitochondrial Division or Activators of Mitochondrial Fusion; S. cerevisiae fusion-defective mutant growth rescue, CellTiterGlo 48 h; Potency, µM (titrated, usually from 46.1 µM), for the others: at the highest dose growth rescue (activation), actives largely listed as activators; actives 0.23% (n = 320,000); AID 485298, 2010; note: % of control where 0% means no effect; nearly all actives have a fitted effect of over 45% in size
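Compounds are tested for their ability to restore growth of mitochondrial fusion-defective yeast strains at non-permissive 37C in YPEG medium over 48 hours. Viability is quantified by luciferase luminescence.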
TDP-43 yeast inh: qHTS of TDP-43 Inhibitors. actives 1.8% (n = 410,000). Potency, µM (doses to about 46.1 µM), inactives show top-dose growth rescue (activation), usual class: activators. TDP-43 expressing yeast growth rescue, BacTiter-Glo, 24 h. AID 652104, 2013; note: % of control where 0% means no effect; nearly all actives have a fitted effect of over 50% in size
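In this qHTS, compounds that restore growth of yeast expressing TDP-43 appear as activators. Cells (OD600=0.02, galactose medium, raffinose-pregrown) are incubated with compound 24 hr at 30 deg C and growth is quantified by BacTiter-Glo.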
FUS yeast rescue: qHTS for Suppressors of FUS Proteinopathy: Primary screen using FUS-linked yeast assay | S. cerevisiae FUS-expressing, growth rescue, OD600, 24 h | Potency, µM (highest dose often 76.6 µM), actives largely listed as activators | actives 0.24% (n = 390,000);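 note: plate controls were DMSO vehicle for no effect and reference control for full effect; nearly all actives have a fitted effect of over 55% in size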
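Restored growth of FUS-toxic S. cerevisiae, read as 600 nm absorbance after 24 h at 30C in galactose medium (starting OD 0.005). Controls CP55940 and DMSO.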
Numbers without * were called inactive; i = inactive; ? = inconclusive; . = not tested or not shown; ! = not active in a repeat; [ ] = remark or other dose. Compounds with a hit are over-represented: about 2.2% of the library has one in this group of screens. Calls come from the whole dose curve; as a rule, active = well fitted curve in the direction sought with a large enough effect; inconclusive = small, poorly fitted or top-dose-only effect, or another doubt; inactive = no such curve, though single readings can be large; an effect the other way counts as inactive or inconclusive. Potency is the fitted concentration of half-maximal effect.

SMILES	Abeta yeast res	aSyn rescue	Mito fusion yeast	TDP-43 yeast inh	FUS yeast rescue
O=C(Nc1nc(-c2ccccc2)cs1)C1CCCCN1S(=O)(=O)c1ccc(Cl)cc1 (stereo not drawn)	i	14%	18µM*	-1%	i
Cc1ccc(CNC(=O)c2oc3ccc(S(=O)(=O)N4CCC5(CC4)OCCO5)cc3c2C)cc1	i	4%	11%	-8%	25µM*
O=C(c1cc(F)ccc1F)C1CCCN(C(=O)c2cccs2)C1 (stereo not drawn)	i	1%	8%	11%	i
O=C(CSC1=NCCS1)Nc1ccc(S(=O)(=O)N2CCCCCC2)cc1	i	6%	1%	0%	i
C[n+]1ccc(/C=C/c2ccc([N+](C)(C)C)cc2)c2ccccc21	.	-65%	.	.	.
COCCCn1c(=N)c(S(=O)(=O)c2ccccc2)cc2c(=O)n3cc(C)ccc3nc21	i	-1%	.	18%	i
O=C(CSc1nc2ccccc2[nH]1)NN=Cc1c(F)cccc1Cl	.	.	.	.	i
Clc1cccc(CSc2nncn3c2cc2sccc23)c1	i	.	.	?	i
COc1ccc(/C=C/C(=O)c2ccc[nH]2)c(OC)c1OC	i	0%	11%	14µM*	i
Cc1sc2ncnc(N3CCN(S(=O)(=O)c4ccccc4)CC3)c2c1C	i	-3%	17%	18µM*	.
Cc1nc(Sc2nnnn2-c2ccccc2)c(C#N)c(C)c1C	i	0%	12%	18µM*	i
COc1ccc(Cl)cc1-c1cc(C(=O)NCc2ccco2)[nH]n1	i	13%	.	?	i
O=C(Cc1c(F)c(F)c(F)c(F)c1F)Nc1nc(-c2ccccc2)cs1	i	-9%	11µM*	20µM*	i
Cc1nc(C)c(-c2csc(Nc3ccc(Cl)cn3)n2)s1	i	-27%	.	13µM*	i
O=C(CNC(=O)c1ccccc1Br)N/N=C/c1cc(Br)ccc1O	i	3%	2%	-3%	i
COc1cccc(-c2cc(C(=O)N3CCN(c4ncccn4)CC3)c3ccccc3n2)c1	i	4%	20%	18µM*	.
COc1ccc(C2=Nc3ccccc3NC(=O)C2N(CCCn2ccnc2)C(=O)c2cccc(S(C)(=O)=O)c2)cc1 (stereo not drawn)	i	3%	.	10%	i
Cc1ccc(NC(=O)CSc2nc3ccccc3nc2N2CCOCC2)c(C)c1	i	2%	-1%	5%	i
O=C(NCc1ccc2c(c1)OCO2)c1ccc2c(c1)OCO2	?	0%	-9%	18%	i
Cc1ccc(-c2nc(C)c(CCNC(=O)c3cccs3)s2)cc1	i	-19%	.	16µM*	i
Cc1cccc(C(=O)N2CCc3cc(CNS(=O)(=O)c4ccc(Cl)s4)ccc32)c1	i	.	.	14%	i
Cc1ccc(S(=O)(=O)CCC(=O)OCC(=O)c2cc(C)ccc2C)cc1	i	5%	1%	?	i
Cc1ccc(SCc2ccc(C(=O)Nc3nccs3)o2)cc1	?	4%	10%	13µM*	i
CC(C)Cn1cc(NC(=O)N2CCN(c3ccc(F)cc3)CC2)c2ccccc2c1=O	i	3%	.	26%	i
Cc1cc(/C=C/c2ccnc3ccccc23)ccc1N	.	7%	.	.	.
SMILES	Abeta yeast res	aSyn rescue	Mito fusion yeast	TDP-43 yeast inh	FUS yeast rescue
CCOc1ccccc1NC(=O)CSc1ncc(S(=O)(=O)c2ccc(C)c(C)c2)c(N)n1	i	.	.	17%	32µM*
O=C(Nc1nnc(SCc2ccc(F)cc2)s1)c1ccccn1	i	4.5µM*	1%	-27%	i
Cc1ccc(C(=O)Nc2ccccc2N2CCCCC2)cc1[N+](=O)[O-]	i	-24%	0%	20%	i
O=C1CC(c2ccco2)c2ccc3ccccc3c2N1 (stereo not drawn)	i	5%	22%	13µM*	i
Cc1occc1C(=O)N/N=C/C(Br)=C/c1ccccc1	i	-14%	4%	14µM*	i
C[C@@H]1CCN(C2CC2)S(=O)(=O)c2ccc(N3CC[C@H](O)C3)cc2O1	.	.	.	.	i
COc1ccc(C)c(NC(=O)[C@@H]2CCCN2S(=O)(=O)c2cccc3cccnc23)c1	.	.	.	.	i
COc1ccccc1-c1nc(-c2ccncc2)no1	i	.	-4%	11µM*	i
COc1ccc(C2=NN(c3ccc(C=O)cc3)C(c3ccccc3)C2)cc1 (stereo not drawn)	i	3%	?	5%	i
COc1ccc(NC(=O)/C(Cl)=C(/Cl)S(=O)(=O)Cc2ccccc2)cn1	i	-36%	-24%	3.2µM*	i
COc1ccc(S(=O)(=O)Nc2cccc3c2O[C@H](CN(C)S(=O)(=O)c2ccc(Cl)cc2)[C@H](C)CN([C@H](C)CO)C3=O)cc1	i	-7%	.	0%	10µM*
COc1ccc(Br)cc1/C=C/C(=O)Nc1ccc(C)cc1	i	-16%	?	16µM*	i
Cc1ccccc1N1C(=O)C(Cl)=C(N2CCOCC2)C1=O	i	2%	-3%	8%	i
Cc1ccc(O)c(-c2cc(C(F)(F)F)[nH]n2)c1	?	3%	-9%	18µM*	i
CCc1ccc(CNC(=O)CN2CCSc3ccccc32)cc1	?	11%	.	25µM*	i
Cc1cccc(-n2ncc3c(NC(C)C)ncnc32)c1	i	-18%	15%	11µM*	i
CC(O)(c1cccc(F)c1)c1nc(-c2ccccc2)cs1 (stereo not drawn)	i	8%	.	36%	i
CC1C(=O)Nc2ccccc2N1C(=O)C1CC1 (stereo not drawn)	i	-3%	-2%	-12%	i
O=C(N/N=C/c1cccc(O)c1)NC1CCCCC1	i	3%	1%	-14%[9.22 µM]	i
C[C@@H]1CCCCO[C@@H](CN(C)Cc2ccc(Cl)c(Cl)c2)[C@@H](C)CN([C@H](C)CO)C(=O)c2cc(NC(=O)Nc3ccccc3)ccc2O1	i	-2%	.	-4%	28µM*
O=C(c1cccs1)N1CCN(c2cc(Cl)ccc2Cl)CC1	i	-12%	-2%	22µM*	i
Cc1cc(Cl)ccc1OCc1cc(=O)n2c3c(sc2n1)CCCC3	i	.	.	17%	i
